From ChEMBL document CHEMBL3433997, “St. Jude Leishmania screening dataset” (2016)

Key:
Assay type in all cases: functional
[1] = target: Solute carrier family 2, facilitated glucose transporter member 1 (Homo sapiens) (UniProt P11166); test: ST_JUDE_LEISH: Cytotoxicity at 2uM final concentration against transgenic Leishmania Mexicana promastigotes LmGLUT1 that are glucose transport deficient and complemented with the human glucose transporter GLUT1. Activity is measured by DNA content using SYBR green in vitro
[2] = target: Hexose transporter 1 (Plasmodium falciparum) (UniProt O97467); test: ST_JUDE_LEISH: Cytotoxicity at 2uM final concentration against transgenic Leishmania Mexicana promastigotes LmPfHT that are glucose transport deficient and complemented with the Plasmodium falciparum hexose transporter. Activity is measured by DNA content using SYBR green in vitro
[3] = target: Glucose transporter (Leishmania mexicana) (UniProt O61059); test: ST_JUDE_LEISH: Cytotoxicity at 2uM final concentration against transgenic Leishmania Mexicana promastigotes LmGT2 that are glucose transport deficient and complemented with the L. Mexicana glucose transporter 2. Activity is measured by DNA content using SYBR green in vitro

Chain of Solute carrier family 2, facilitated glucose transporter member 1 (Homo sapiens) (P11166 whole entry): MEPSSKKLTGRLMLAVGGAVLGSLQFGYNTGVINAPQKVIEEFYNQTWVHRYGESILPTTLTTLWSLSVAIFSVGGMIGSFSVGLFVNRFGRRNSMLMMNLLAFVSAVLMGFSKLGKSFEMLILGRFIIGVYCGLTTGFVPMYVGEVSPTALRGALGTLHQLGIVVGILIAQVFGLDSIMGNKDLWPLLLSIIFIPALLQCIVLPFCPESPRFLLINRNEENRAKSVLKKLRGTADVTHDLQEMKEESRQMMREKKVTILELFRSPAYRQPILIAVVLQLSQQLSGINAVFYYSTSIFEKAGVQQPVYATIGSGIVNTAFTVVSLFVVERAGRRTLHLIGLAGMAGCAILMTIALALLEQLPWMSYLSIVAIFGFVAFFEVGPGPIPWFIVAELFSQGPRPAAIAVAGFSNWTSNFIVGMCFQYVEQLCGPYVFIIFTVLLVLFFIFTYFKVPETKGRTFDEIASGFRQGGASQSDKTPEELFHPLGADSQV

SMILES	inhibition [1] [%]	inhibition [2] [%]	inhibition [3] [%]
Cc1cccc2nc(-c3ccc(-c4cccc(NC(=O)CCc5c[nH]cn5)c4)cc3)[nH]c12	0.1	1.46	2.35
Cc1ccc(Nc2nc(C)cc(N3CCN(c4ccccc4)CC3)n2)cc1	5.18	5.92	2.13
C[C@@H](Oc1cc(-n2cnc3ccc(NC(=O)CCN4CCCCC4)cc32)sc1C(N)=O)c1ccccc1Cl	8.99	5.72	-0.04
Cn1c(/C=C/C(=O)NC2CCC(CCN3CCc4ccc(C#N)cc4CC3)CC2)cc2ccccc21 (stereo not drawn)	2.51	4.9	3.48
O=C(Nc1ccccc1Cc1ccccc1)c1ccccc1[N+](=O)[O-]	-1.08	-2.27	-2.02
COc1ccc(CNC2CCN(C)CC2)cc1-c1ccc(S(=O)(=O)NCCc2ccccn2)cc1	-0.85	0.85	-0.1
CN(Cc1c(Cl)cnn1C)S(=O)(=O)c1ccc2ccccc2c1	5.51	7.25	5.64
COc1cc(F)c2ncc(F)c(CCN3C[C@H](CNCc4ccc5c(n4)NC(=O)CS5)[C@H](O)C3)c2c1	0.13	1.28	-0.04
Cc1c(C2CCN(CCCCNC(=O)c3ccc(-c4ccc(C#N)cc4)cc3)CC2)c2ccccc2n1CCO	3.84	0.33	3.72
CN1CCN(Cc2ccc(-c3cccc(-c4nc5ccccc5[nH]4)c3)cc2)CC1	1.13	0.78	-2.4
CCCN/C=N/c1cc(-c2csc(NC(=N)N)n2)cc([N+](=O)[O-])c1	-0.32	-0.62	-2.26
c1ccc(-c2cc(NCCCn3ccnc3)nc(-c3cccnc3)n2)cc1	2.2	3.19	0.94
CN1CCC[C@H]1COc1ccc(CN2CC[C@H](NC(=O)c3ccc(Cl)c(Cl)c3)C2)cc1Cl	1.83	0.86	-0.76
CC(C)c1ccc(NC(=O)NC2CCN(CCCCCN(C)C(=O)/C=C/c3ccc(Cl)c(Cl)c3)C2)cc1 (stereo not drawn)	5.33	7.26	6.41
COc1ccc(NC(=O)CCNc2cc(C)nc(NCc3cccc(C)c3)n2)cc1	-0.09	0.43	-1.14
COc1cc(C=CC(=O)N2CCC(CCN3CCC(c4c[nH]c5ccccc45)CC3)CC2)cc(OC)c1	4.99	6.56	3.47
CN(c1ccc(NC(=O)Nc2cc(C(F)(F)F)ccc2F)cc1)c1ccnc(NCCN2CCOCC2)n1	7.88	18.5	0.14
COc1cc(OC)cc(C(=O)Nc2nc(-c3ccccn3)cs2)c1	7.32	14.4	7.57

SMILES	inhibition [1] [%]	inhibition [2] [%]	inhibition [3] [%]
N#Cc1cccc(NC(=O)Nc2cccc(-c3cccc(-c4nc5cc(C(F)(F)F)ccc5[nH]4)c3)c2)c1	2.08	1.85	3.18
O=C(NCCCCCN1CCC(c2c[nH]c3ccccc23)CC1)Nc1ccc(Cl)c(Cl)c1	-1	-1.05	1.89
CN(C)CCOc1ccc2nc(-c3cccc(OCc4ccccc4)c3)[nH]c2c1C#N	2.41	1.25	1.74
COc1ccc(Cc2c(C)nc3nc(N)nc(N)c3c2C)cc1	39	38.2	34.5
N#Cc1ccc(-c2ccc(C(=O)NCCCCN3CCC(c4nc5ccccc5[nH]4)CC3)cc2)cc1	2.16	2.21	2.69
Cc1cccc(NC(=O)N(Cc2cc3cc(C)cc(C)c3[nH]c2=O)C2CC2)c1	9.62	10.1	6.55
Oc1ccc2nc(Nc3ccccc3)nc(NCCc3ccccc3)c2c1	7.22	6	5.72
CC1CC(NCCCNc2cc(=O)c3ccccc3[nH]2)c2c1cc(Cl)c(Cl)c2Cl (stereo not drawn)	-1.8	-2.9	2.54
COc1cccc(NC(=O)N2CCOC(CCN3CCC4(CCc5ccccc54)CC3)(c3ccc(Cl)c(Cl)c3)C2)c1 (stereo not drawn)	7.21	8	1.65
CC(C)(C)c1ccc(Cc2cccc3nc(N)nc(N)c23)cc1	21	16.4	11.4
CCc1ccc(S(=O)(=O)Nc2ccc(CCN3CCC(N4CCCCC4)CC3)cc2)cc1	13.9	14.9	11.4
CC(O)C1CCCCN1C(=O)c1ccc(-c2ccc(-c3nc4cc(F)ccc4[nH]3)cc2)cc1 (stereo not drawn)	3.95	3.23	3.6
Cn1ccc(C(=O)Nc2ccc3c(c2)CN(Cc2ccc(N4CCCC4)o2)CCC3)n1	28.5	54.6	-0.65
CC1CN(c2cc(=O)n(Cc3ccc(NC(=O)Nc4ccc(-c5ccccc5)cc4)cc3)cn2)CC(C)N1 (stereo not drawn)	1.33	1.47	-0.75
O=C(NCc1ccc(Cl)c(Cl)c1)c1ccc(-c2nc3ccc(Cl)cc3[nH]2)cc1	4.45	9.23	3.4
CC(C)(CC1CCCCC1)NC(=O)[C@H](CC1CCCCC1)Nc1ccc(C#N)c2ccccc12	1.82	1.4	-1.9
COc1ccc(OCC(O)CN(Cc2ccccc2OC)C(=O)Nc2ccc(Br)cc2)cc1 (stereo not drawn)	6.41	4.6	1.1
O=C(Nc1cccc(CN2CCCN(Cc3ccc(F)cc3)CC2)c1)c1cc2ccccc2s1	-2.26	-1.55	-0.88
